These results are taken from PubChem BioAssay (NCI).

This is part of a sample that, as a whole, favours compounds with a hit. Of some 83,000 tested, about 20% had one in any assay.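 Growth was measured after 48 h exposure to one concentration of compound in 96-well plates. Values under 10 count as active.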 A number with no mark means an inactive call. The source made the active and inactive calls.

Test systems include T-47D breast; BT-549 breast; MDA-MB-435 melanoma; SW-620 colon; MCF7 breast; HCT-116 colon; HCC-2998 colon; KM12 colon; MDA-MB-468 breast.
Holding throughout (assay): NCI-60 one-dose screen, 48 h (100 = growth as untreated, 0 = no growth, -100 = all killed)
What all share (conditions): 10 µM unless noted

As for `Cc1cc(C(NC(=O)C2CC3(CC(Nc4cccc5c4C(=O)N(C4CCC(=O)NC4=O)C5=O)C3)C2)c2ccc3c(c2)OC(F)(F)O3)c(O)c2ncccc12` (stereo unspecified), the growth in the assay with T-47D breast is 11.5%; with BT-549 breast, 9.92% (active); with MDA-MB-435 melanoma, 28.5%; with SW-620 colon it was 25.6%; with MCF7 breast, 8.12% (active); with HCT-116 colon it was 15.6%. The growth in the assay on HCC-2998 colon is 36.6%; with KM12 colon, 17.5%; with MDA-MB-468 breast it was -30.6% (active).

Turning to `CCCCN1C(=O)/C(=C\C(=O)c2cc3ccccc3oc2=O)c2ccccc21`, the growth in the assay on T-47D breast is 23.6%; in the assay with BT-549 breast, 48%; in the assay on MDA-MB-435 melanoma it was 84.2%; in the assay on SW-620 colon it was -47.6% (active); in the assay on MCF7 breast it was 41%; in the assay on HCT-116 colon it was 51.3%. Further, the growth with HCC-2998 colon is 93.9%; in the assay with KM12 colon it was 85%; in the assay on MDA-MB-468 breast it was 18.1%.

Turning to `Cc1[nH]nc2ccc3nc(-c4cn[nH]c4C(F)(F)F)c4c(c3c12)CCCC4`, the growth in the assay with T-47D breast is 3.05% (active); with BT-549 breast, -82.4% (active); in the assay with MDA-MB-435 melanoma, 21.6%; in the assay on SW-620 colon, -31.1% (active); in the assay on MCF7 breast it was 5.54% (active); in the assay with HCT-116 colon, -49% (active). Besides, the results for the growth in the assay with HCC-2998 colon, in the assay on KM12 colon and with MDA-MB-468 breast were -16.6% (active), 9.09% (active) and -45.6% (active), respectively.

Turning to `Cc1ccc(-c2cc(-c3ccccc3)[nH]c(=O)c2C#N)cc1`, the growth in the assay with T-47D breast is 73.5%; in the assay on BT-549 breast, 88.5%; in the assay on MDA-MB-435 melanoma it was 107%; with SW-620 colon it was 97.8%; with MCF7 breast, 75.1%; in the assay with HCT-116 colon, 94.3%. Moreover, the growth is 114% with HCC-2998 colon, 91.2% with KM12 colon and 89.4% in the assay with MDA-MB-468 breast.

In the case of `O=C(CSc1nc2sc3c(c2c(=O)n1-c1ccc(Cl)cc1)CCCC3)NNC(=O)c1ccc(Br)cc1`, the growth is 58.5% in the assay with T-47D breast; 74.5% with BT-549 breast; 97.3% in the assay with MDA-MB-435 melanoma; 76.1% in the assay on SW-620 colon; 54.1% in the assay on MCF7 breast; 64% in the assay on HCT-116 colon. The growth was 108% in the assay with HCC-2998 colon, 96.6% in the assay with KM12 colon and 69.7% with MDA-MB-468 breast.

Turning to `CCCCCCCOc1ccc(S(=O)(=O)Nc2ccc(C)c(F)c2C(=O)O)cc1`, the growth with T-47D breast was 93.9%; in the assay on BT-549 breast, 103%; in the assay on MDA-MB-435 melanoma it was 102%; in the assay on SW-620 colon it was 100%; in the assay on MCF7 breast it was 86.6%; in the assay on HCT-116 colon, 95.5%. In addition, the growth was 117% with HCC-2998 colon, 97.1% in the assay on KM12 colon and 72.8% with MDA-MB-468 breast.

`Cc1cnc2ccc(Oc3ccccc3-c3ccccc3)nn12`: the growth in the assay with T-47D breast was 110%; in the assay on BT-549 breast, 107%; in the assay with MDA-MB-435 melanoma it was 110%; in the assay with SW-620 colon, 124%; with MCF7 breast, 93%; in the assay on HCT-116 colon, 101%. Moreover, the values for the growth in the assay with HCC-2998 colon, in the assay with KM12 colon and in the assay with MDA-MB-468 breast were 113%, 107% and 108%, respectively.

As to `CCCCCCCCc1cccc(CC(=O)Nc2ccc(C)cc2C(=O)O)c1`, the growth in the assay on T-47D breast was 65.6% [25 µM]; in the assay on BT-549 breast, 73.6% [25 µM]; with MDA-MB-435 melanoma, 54.9% [25 µM]; with SW-620 colon, 51.2% [25 µM]; in the assay on MCF7 breast it was 36.7% [25 µM]; in the assay on HCT-116 colon it was 28.1% [25 µM]. The growth in the assay with HCC-2998 colon was 69.4% [25 µM]; in the assay on KM12 colon, 45.8% [25 µM]; in the assay on MDA-MB-468 breast, 73% [25 µM].

`COc1cc(C2CC(c3ccc(C(F)(F)F)cc3)=Nc3c(N)nc(N)nc3N2)ccc1Oc1nc(Nc2ccc(F)cc2)nc(N(C)C)n1` (stereo unspecified): the growth is 57.8% in the assay on T-47D breast; 70.3% in the assay with BT-549 breast; 59.7% in the assay on MDA-MB-435 melanoma; 53.2% in the assay with SW-620 colon; 3.18% (active) in the assay with MCF7 breast; -16.4% (active) with HCT-116 colon. Besides, the growth is -17.8% (active) with HCC-2998 colon, 32.6% in the assay on KM12 colon and -8.26% (active) in the assay with MDA-MB-468 breast.

`COc1ccc(-c2cc(C(=O)Oc3ccc(C=O)cc3OC)nn2-c2ccc(S(C)(=O)=O)cc2)cc1`: the growth is 92.2% with T-47D breast; 105% in the assay on BT-549 breast; 98.3% with MDA-MB-435 melanoma; 109% in the assay with SW-620 colon; 84.5% with MCF7 breast; 98.3% in the assay with HCT-116 colon. The growth with HCC-2998 colon was 116%; in the assay on KM12 colon it was 103%; in the assay on MDA-MB-468 breast, 107%.

Turning to `O=C(N/N=C/c1c[nH]c2ccccc12)Nc1ccc(F)c(Cl)c1`, the growth was 34% with T-47D breast; 18.5% with BT-549 breast; 0.865% (active) in the assay with MDA-MB-435 melanoma; 41.3% in the assay with SW-620 colon; 9.25% (active) in the assay with MCF7 breast; 25.5% with HCT-116 colon. The growth is 3.69% (active) in the assay with HCC-2998 colon, -14.7% (active) in the assay on KM12 colon and -1.93% (active) in the assay with MDA-MB-468 breast.

`COc1ccc2[nH]c(=O)cc(-n3ncc(C(=O)/C=C/c4cc(OC)c(OC)c(OC)c4)c3C)c2c1`: the growth in the assay on T-47D breast is 5.38% (active); with BT-549 breast, -57.2% (active); in the assay with MDA-MB-435 melanoma, 1.51% (active); with SW-620 colon, -51.9% (active); in the assay with MCF7 breast it was 1.39% (active); in the assay with HCT-116 colon it was -52.9% (active). In addition, the growth with HCC-2998 colon was -93.9% (active); in the assay with KM12 colon it was -37.2% (active); in the assay on MDA-MB-468 breast, -71.1% (active).

Turning to `N#CCc1nnc(NC(=O)c2ccc(-n3c(=O)[nH]c4ccccc4c3=O)cc2)s1`, the growth in the assay with T-47D breast was 100%; in the assay on BT-549 breast, 109%; in the assay on MDA-MB-435 melanoma it was 106%; in the assay on SW-620 colon, 104%; with MCF7 breast, 90.6%; in the assay with HCT-116 colon it was 103%. The growth in the assay on HCC-2998 colon was 108%; in the assay with KM12 colon it was 121%; in the assay with MDA-MB-468 breast, 121%.

As to `COc1c(B(O)O)cccc1-c1nc2ccc3cn[nH]c3c2c2c1CCCC2`, the growth was 70.6% in the assay on T-47D breast; 30.7% in the assay on BT-549 breast; 84.2% in the assay with MDA-MB-435 melanoma; 53.6% with SW-620 colon; 60.5% in the assay on MCF7 breast; 28.8% in the assay with HCT-116 colon. Also, the growth with HCC-2998 colon is 86.9%; with KM12 colon it was 62.3%; in the assay with MDA-MB-468 breast, 10.5%.
